Drawing on PubChem BioAssay AID623868 (Vanderbilt High Throughput Screening Facility, 2012), this text covers manual score for 25 compounds.

Among all 2,100 compounds or so, about 760 (36%) were called active. Only a sample is shown. Values without a mark were called inactive.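 The calls were made as follows: active = thallium-flux fluorescence traces judged by eye to show enhanced or reduced glutamate response, manual score 1 or -1, so both directions (some results past the limit were not filed as active); inactive = the rest, including fluorescent or raised-baseline compounds.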

This assay can be described thus: non-GIRK thallium flux modulation in mGlu8 cells, confirmation, counter-screen for GIRK activator project, cell-based, HEK-293 rmGlu8, no GIRK (AID 623868).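 Also: extra codes mark interference with 3 for fluorescent and 4 for baseline rise.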 The following applies: thallium flux fluorescence, at 10 µM, actives lie on both sides. Background: Counterscreens check selectivity or assay interference.
Turning to `S=C1CN=C(c2ccccc2Cl)c2cc(Cl)ccc2N1`, the manual score is 1 (active). To `COc1cc(-n2c(=S)[nH]c3ccccc3c2=O)c(Cl)cc1Cl` belongs 1 (active); to `Nc1c(C(=O)OC2CCCCC2)c2nc3ccccc3nc2n1CC1CCCO1` (stereo not given), -0.5. Turning to `O=C(Nc1ccc(Cl)cc1)Nc1nccs1`, the manual score was 0.

For `Cc1ccc2nc(N3CCC(C(=O)N4CCC5(CC4)OCCO5)CC3)sc2c1`, the manual score is 0. As for `CNC(=O)OCCc1nccn1C`, the manual score was 0.5. To `O=C(Cc1ccccc1)N1CCN(C/C=C/c2ccccc2)CC1` belongs 0; to `Cc1ccccc1C1=NCC(=S)Nc2ccc(Cl)cc21`, 1 (active).

For `CCCCn1c(C)c(C(=O)OCC)c2c(CN3CCOCC3)c(O)ccc21`, the manual score was 0. In the case of `CC(C)Oc1cc(-n2c(=S)[nH]c3ccccc3c2=O)c(Cl)cc1Cl`, the manual score was 1 (active). The value for `S=C1CN=C(c2ccccc2)c2cc(Cl)ccc2N1` was 1 (active). Regarding `CCOC(=O)C(O)(c1ccc(N(CC)S(=O)(=O)c2ccc(C)cc2)cc1)C(F)(F)F` (stereo not given), the manual score is 0. As to `CCN(c1ccc(C(O)(C(=O)OC)C(F)(F)F)cc1)S(=O)(=O)c1ccc(C)cc1` (stereo not given), the manual score is 0.

On to `Cc1ccc(OCC(=O)NCCN2CCN(C(=O)COc3ccc(C)cc3)CC2)cc1`, for which the manual score was 0. As for `CC(C)CCn1c(=O)c(C(=O)Nc2ccccc2S(N)(=O)=O)c(O)c2ccccc21`, the manual score is 0. Take `c1ccc2c(CNC3CCCCC3)c[nH]c2c1`: the manual score is 0. The value for `N=c1sc2c(n1Cc1ccccc1)CCCC2` was 0. As to `C=CCOC(=O)COc1cc(C)cc2oc(=O)c3c(c12)CCC3`, the manual score was -0.5. On to `Cc1nn(C)cc1/C=C1/CC2C3CC=C4CC(O)CCC4(C)C3CCC2(C)C1=O` (stereo not given), for which the manual score is 0. With `O=c1cc(C(F)(F)F)c2cc3c4c(c2o1)CCCN4CCC3`, the manual score is 3.

Turning to `O=C(c1ccccc1)c1cn(CC(=O)N2CCOCC2)c2ccccc12`, the manual score was -0.5. Regarding `CCN(CC)CCNCC(=O)Nc1ccc(Cl)cc1C(=O)c1ccccc1`, the manual score was 0. With `Cn1cccc1CNCCc1ccccc1`, the manual score was 0. As to `C/C(=N\Nc1ccccc1)c1c(O)n(C)c(=O)n(C)c1=O`, the manual score is 0. Regarding `Fc1ccc(NC2=NCCS2)cc1Cl`, the manual score was 0.
